Compound activity: PubChem, University of Kansas High Throughput Screening Laboratory
mHTT-CaM PPI inh – inhibitors of human mutant huntingtin-calmodulin interaction; AlphaScreen His-mHTT/GST-CaM binding, luminescence; inhibition, % at 15 µM; 190,000 tested, 3.6% active
Pf apPOL inh – Pf-apPOL DNA polymerase inhibition | Recombinant Pf-apPOL, molecular beacon fluorescence, 1.5 h | inhibition, % at 10 µM | 210,000 tested, 0.25% active | AID 1794808
Hits are given with their value; - = inactive; . = no result shown; ! = not active in a repeat. The list is not random: actives were taken first. Their share in the collection is about 3.6%. No stated cut-off is given here; in the data, active means inhibition above about 50%; inactive means the rest.

SMILES	mHTT-CaM PPI inh	Pf apPOL inh
O=C(NC1CCCCC1)c1ccc(S(=O)(=O)N2CCCC2)cc1	-	-
Cc1ccc(C2=NN(C(=O)CN3CCOCC3)C(c3ccc(C)cc3)C2)cc1 (stereo not given)	62.3	-
COc1ccc(C2=NC3(CCCCC3)N(CC(=O)Nc3ccc(Cl)cc3)C2=O)cc1	-	-
Cc1ccc(NC(=O)N2CCn3cccc3C2Cc2ccccc2)cc1 (stereo not given)	-	-
COc1cc(-c2nc(-c3ccccc3)c(-c3ccc(O)cc3)[nH]2)cc(OC)c1O	88	-
C=CCc1cc(OC)ccc1OCC(O)CN1CCN(c2ccc(OC)cc2)CC1 (stereo not given)	50!	-
O=C(Cn1nc2c(c1NC(=O)C1COc3ccccc3O1)CSC2)NCc1ccco1 (stereo not given)	94.3	-
OC(COCC12CC3CC(CC(C3)C1)C2)CN1CCN(c2ccccc2F)CC1 (stereo not given)	-	-
Cc1ccc(-c2nc3ccccc3[nH]2)cc1NC(=O)c1cccs1	-	-
Cc1cc(Cl)ccc1NC(=O)CN1CCN(Cc2ccc3c(c2)OCO3)CC1	54.0	-
CCc1ncc(C(=O)N2CCCCC2)c(-c2ccc(OC)cc2)n1	-	-
O=C(CC1CCN(C(=O)c2ccccc2)CC1)N1CCCCCC1	-	-
Cn1cnnc1C1CCCCN1S(=O)(=O)c1cccs1 (stereo not given)	-	-
CC(C)Cn1c(C(=O)NCc2cccnc2)cc2sccc21	-	-
c1cnc(-c2n[nH]c(C3CCN(CC4CCCCC4)CC3)n2)cn1	-	-
CC(=O)NC(c1ccccc1C)c1ccc2cccnc2c1O (stereo not given)	100	-
C=CSc1sc(Cl)c(N2CCC3(CC2)OCCO3)c1[N+](=O)[O-]	67	-
O=C(CN1C(=O)/C(=C/c2ccccc2F)Sc2ccccc21)N1CCN(C2CCCCC2)CC1	75	-
CCOc1cccc(/C=C2\C(=O)Nc3ccc(Br)cc32)c1O	58.0	-
Cc1ccccc1OCCCC(=O)Nc1ccc([N+](=O)[O-])cc1Br	-	-
NC(=O)c1ccc(Nc2nnc(-c3ccc(O)cc3)c3ccccc23)cc1	-	-
O=[N+]([O-])c1ccc(NC(c2ccco2)c2ccc3cccnc3c2O)cc1 (stereo not given)	100	-
CCc1ccc(C2C=C(c3ccc(Cl)cc3)Nc3ncnn32)cc1 (stereo not given)	-	-
O=C(/C=C/c1ccc(-c2ccc(F)cc2)o1)c1cccs1	91	-
Cc1ccc(Cn2cnc3c2c(=O)n(C2CC2)c(=O)n3-c2cccc(C)c2)cc1	-	-
SMILES	mHTT-CaM PPI inh	Pf apPOL inh
COc1cc(/C=C2\C(=O)NC(=O)N(c3ccc(C)cc3)C2=O)cc(Cl)c1O	-	-
CC(C)CS(=O)(=O)NCC1(O)CCCC1	-	-
COc1ccc(Br)cc1/C=C1/N=C(c2ccccc2Cl)OC1=O	-	-
CC(C)C(=O)NNC(=O)c1csc(-c2ncc(C(F)(F)F)cc2Cl)n1	.	-
COc1cccc(-c2cc(C(=O)N3CC(c4nc(-c5cccs5)no4)C3)[nH]n2)c1	-	-
Cc1ccc(NC(=O)c2cc(S(=O)(=O)NCCc3ccccc3)ccc2F)cc1Cl	-	-
N=C1S/C(=C\c2cc3c(cc2Cl)OCO3)C(=O)N1c1nccs1	-	-
Cn1ccc2c(-c3ccc(F)cc3F)cc3c(c21)C1CCC3O1 (stereo not given)	-	-
Cn1nc(COc2ccccc2)c2c1CCN(C(=O)c1ccncc1)C2	-	-
CC(C)CN1CCn2cc(C(=O)NCc3ccccc3F)nc2C1	-	-
Fc1ccc(C2CC(c3ccc(I)cc3)Nc3ncnn32)cc1 (stereo not given)	-	-
COc1cc(C2CC(=O)Oc3ccc(C(C)(C)C)cc32)cc(OC)c1OC (stereo not given)	-	-
Cc1cc(C)n(-c2nc3c(c(=O)[nH]c(=O)n3C)n2CC(O)COc2ccccc2Cl)n1 (stereo not given)	100	-
Cc1cc(-c2ccccc2)nc2cc(C(=O)N3CCOCC3)nn12	-	-
Cc1c(Br)c(Br)c(Br)c(Br)c1Br	.	-
COCc1noc(C2CCCCN2C(=O)c2cnccn2)n1 (stereo not given)	-	-
Cc1nnc2n1CCN(C(=O)c1n[nH]c3ccccc13)C2	-	-
CC(=O)c1ccc(NCN2C(=O)C(=O)c3ccccc32)cc1	-	-
O=C(COc1ccccc1)N1CCCC(COc2ccc(C(=O)N3CCCC3)cc2)C1 (stereo not given)	-	-
Cc1ccc(N=Cc2cc3c(cc2[N+](=O)[O-])OCO3)c(C)c1	76	-
COc1ccc(C2CC(C(F)(F)F)n3ncc(C(=O)Nc4cc(C)ccc4O)c3N2)cc1 (stereo not given)	-	-
COc1ccccc1NC(=O)CSc1nc2[nH]ncc2c(=O)n1-c1ccccc1	-	-
CCC(Sc1nc2n[nH]c(C)c2c(=N)n1-c1cccc(Cl)c1)C(=O)NCCOC (stereo not given)	61.0	-
Cc1ccc(S(=O)(=O)CC(SC#N)c2ccccc2)cc1 (stereo not given)	-	-
Cc1cc(C)nc(NS(=O)(=O)c2ccc(NC(=O)C3COc4ccccc4O3)cc2)n1 (stereo not given)	-	-
CC(C)CCN1C(=O)C(C)(C)COc2ccc(NS(C)(=O)=O)cc21	-	-
